Calls of active or inactive are those of the source.
Experiments:
[1] = tested on: Human papillomavirus type 1a protein E7 (residues 44-93); experiment: small molecules binding HPV E7 44-93 – biochemical, small-molecule microarray, residues 44-93, 635 nm fluorescence, primary screen (AID 1108); settings: fluorescence 635 nm, higher = more signal;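 also: E7 fragment applied at 1 µg/mL in TBST for 1 h at 4 C; score combines spot fluorescence with its signal to noise ratio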
[2] = hepatitis C replication reporter changes, two-sided – Huh7 cells, luciferase reporter, HCV replication inhibitor project, primary screen (AID 1109); settings: Huh7 HCV replicon luciferase reporter, 48 h; higher = more signal;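 also: huh7 hepatoma cells harbouring a luciferase neomycin HCV replicon reporter; luciferase luminescence as measure of HCV replicon replication; test concentration not given here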
[3] = target: Left-right determination factor 2 (Homo sapiens) (UniProt O00292); experiment: small molecules binding LEFTY2 protein – biochemical, small-molecule microarray, 635 nm fluorescence scan, primary screen (AID 1110); settings: higher = more signal
[4] = target: Calmodulin-1 (Homo sapiens) (UniProt P0DP23); experiment: small molecules binding calmodulin-1 with EGTA – biochemical, small-molecule microarray, Cy5-labelled CALM1, profiling panel (AID 1111); settings: Cy5-CALM1 binding fluorescence, higher = more signal;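 also: labelled calmodulin applied in Tris saline Tween buffer holding calcium plus EGTA and DTT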
[5] = target: Calmodulin-1 (Homo sapiens) (UniProt P0DP23); experiment: small molecules binding Ca-loaded calmodulin-1 – biochemical, small-molecule microarray, Cy5-labelled CALM1, plus calcium, artefact control for SMM control-protein annotation, profiling panel (AID 1112); settings: Cy5-CALM1 binding fluorescence, higher = more signal;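 also: score merges spot fluorescence with signal to noise from triplicate slides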
[6] = probe aWnt5a binding to arrayed compounds – biochemical, biotinylated probe, 635/667 nm fluorescence, primary screen (AID 1113); settings: small-molecule microarray, higher = more signal;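 also: score merges 667 nm fluorescence intensity with signal-to-noise per printed feature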
[7] = probe aShh binding to arrayed compounds – biochemical, biotinylated probe, 635/667 nm fluorescence, primary screen (AID 1114); settings: small-molecule microarray, higher = more signal;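 also: probe is biotin-labelled aShh protein from a stem cell growth factor screen; measures binding of labelled protein to compounds printed on the slide; score merges feature fluorescence at 667 nm with signal-to-noise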
[8] = probe aNog binding to arrayed compounds – biochemical, biotinylated probe, 635/667 nm fluorescence, primary screen (AID 1115); settings: small-molecule microarray, higher = more signal;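 also: probe is biotinylated aNog protein used at 0.15 µg/mL for 1 h at 4 C; z-score combines 667 nm fluorescence of each spot with its signal to noise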
[9] = target: Torsin-1A-interacting protein 1 (Homo sapiens) (UniProt Q5JTV8); experiment: compound microarray binding of lysate hLAP1 – cell lysate, small-molecule microarray, COS7 lysate, 635/667 nm fluorescence, primary screen (AID 1116); settings: 635 nm fluorescence, higher = more signal
[10] = target: Alpha-bungarotoxin (Bungarus multicinctus) (UniProt P60615); experiment: compounds binding labelled alpha-BTX control protein – biochemical, small-molecule microarray, Alexa647 label, 635/667 nm fluorescence, artefact control for SMM control protein annotation, profiling panel (AID 1117); settings: alpha-BTX-A647 binding fluorescence, higher = more signal
Albumin (Bos taurus) = Albumin (Bos taurus) (UniProt P02769); experiment: compounds binding labelled BSA control protein – biochemical, small-molecule microarray, Alexa647 label, 635/667 nm fluorescence, artefact control for SMM control protein annotation, profiling panel (AID 1118); settings: BSA-A647 binding, fluorescence 635 nm, higher = more signal;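 also: score merges 667 nm emission intensity and signal-to-noise per printed compound spot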
[11] = probe aXIP binding to arrayed compounds – biochemical, NeuroSMM set, 635/667 nm fluorescence, primary screen (AID 1119); settings: small-molecule microarray, higher = more signal, called active from +8 up or from −8 down;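 also: probe is the protein aXip251-270 applied at 1 µg/mL to compound-printed slides; binding of probe to printed compounds measured as 667 nm fluorescence plus signal to noise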
[12] = probe aNOTCH3 binding on compound microarray – biochemical, small-molecule microarray, 635/667 nm fluorescence, primary screen (AID 1120); settings: higher = more signal;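 also: probe is a biotin-tagged antibody raised against NOTCH3 rather than NOTCH3 protein; score merges spot fluorescence near 667 nm with spot signal to noise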
[13] = probe aNOTCH2 binding on compound microarray – biochemical, small-molecule microarray, 635/667 nm fluorescence, primary screen (AID 1121); settings: higher = more signal;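 also: score merges feature fluorescence read at 667 nm with its signal to noise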
[14] = target: Carbonic anhydrase 2 (Homo sapiens) (UniProt P00918); experiment: compounds binding carbonic anhydrase 2 – biochemical, small-molecule microarray, Alexa647-labelled CAII, profiling panel (AID 1122); settings: CAII-A647 binding fluorescence, higher = more signal
[15] = COS7 lysate on small-molecule microarray, probe aHis, 635 nm (AID 1123); settings: COS7 cell lysate, fluorescence, higher = more signal;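 also: z-score combines 667nm fluorescence intensity with signal-to-noise per printed compound spot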
[16] = probe aLAP1 signal on lysate-treated microarray – cell lysate, small-molecule microarray, COS7 lysate, primary screen (AID 1124); settings: probe aLAP1, fluorescence, higher = more signal;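 also: lysate comes from COS7 cells expressing LAP1 and is applied at 0.3 µg/mL; score merges spot fluorescence near 667 nm with signal-to-noise over triplicate slides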
Sam68 (KHDRBS1) = experiment: compounds binding KHDRBS1 protein – biochemical, small-molecule microarray, 635 nm fluorescence, primary screen (AID 1125); settings: higher = more signal;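 also: score merges 667 nm channel intensity with signal to noise over triplicate slides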
[17] = tested on: Chordin-like protein 2 (CHRDL2); experiment: compounds binding chordin-like 2 – biochemical, small-molecule microarray, 635 nm fluorescence, primary screen (AID 1126); settings: fluorescence 635 nm, higher = more signal;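 also: printed compound slides probed with Chrdl2 protein at 4 µg/mL for 1 h at 4 C; score merges 667 nm emission intensity with signal to noise over three replicate slides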
[18] = target: Concanavalin-A (Canavalia ensiformis) (UniProt P02866); experiment: compounds binding concanavalin A lectin – biochemical, small-molecule microarray, Alexa647 label, 635 nm, artefact control for SMM control protein annotation, primary screen (AID 1127); settings: ConA-A647 binding fluorescence, higher = more signal;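 also: z combines 667 nm emission intensity with signal-to-noise across three replicate slides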
Chain of Concanavalin-A (Canavalia ensiformis) (P02866 whole entry, looked up): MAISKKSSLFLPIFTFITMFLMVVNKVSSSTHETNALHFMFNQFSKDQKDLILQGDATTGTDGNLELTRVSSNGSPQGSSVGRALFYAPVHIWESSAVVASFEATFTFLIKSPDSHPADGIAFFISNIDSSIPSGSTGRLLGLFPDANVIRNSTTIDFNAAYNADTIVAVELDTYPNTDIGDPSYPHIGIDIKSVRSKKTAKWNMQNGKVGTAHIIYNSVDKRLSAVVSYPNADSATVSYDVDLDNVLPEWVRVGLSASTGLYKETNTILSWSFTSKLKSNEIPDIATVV

Chain of Albumin (Bos taurus) (P02769 whole entry, looked up): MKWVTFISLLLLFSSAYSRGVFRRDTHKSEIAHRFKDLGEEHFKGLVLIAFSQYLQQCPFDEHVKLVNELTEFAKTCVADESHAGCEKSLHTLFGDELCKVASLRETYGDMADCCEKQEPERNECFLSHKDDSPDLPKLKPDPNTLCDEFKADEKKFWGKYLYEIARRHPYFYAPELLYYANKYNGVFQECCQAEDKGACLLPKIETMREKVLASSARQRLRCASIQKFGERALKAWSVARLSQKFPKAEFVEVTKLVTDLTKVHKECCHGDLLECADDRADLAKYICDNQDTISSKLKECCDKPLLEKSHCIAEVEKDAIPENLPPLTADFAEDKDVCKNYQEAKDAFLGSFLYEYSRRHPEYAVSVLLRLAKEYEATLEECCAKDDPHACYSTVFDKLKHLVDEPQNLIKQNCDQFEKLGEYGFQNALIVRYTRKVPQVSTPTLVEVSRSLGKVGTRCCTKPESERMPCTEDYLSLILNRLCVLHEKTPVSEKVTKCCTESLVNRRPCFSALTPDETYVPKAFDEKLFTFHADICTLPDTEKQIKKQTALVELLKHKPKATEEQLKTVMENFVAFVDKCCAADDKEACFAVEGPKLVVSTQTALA
Chain of Alpha-bungarotoxin (Bungarus multicinctus) (P60615 whole entry, looked up): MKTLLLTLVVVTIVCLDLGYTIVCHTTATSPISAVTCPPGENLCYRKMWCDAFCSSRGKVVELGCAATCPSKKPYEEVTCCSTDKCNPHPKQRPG
Chain of Left-right determination factor 2 (Homo sapiens) (O00292 whole entry, looked up): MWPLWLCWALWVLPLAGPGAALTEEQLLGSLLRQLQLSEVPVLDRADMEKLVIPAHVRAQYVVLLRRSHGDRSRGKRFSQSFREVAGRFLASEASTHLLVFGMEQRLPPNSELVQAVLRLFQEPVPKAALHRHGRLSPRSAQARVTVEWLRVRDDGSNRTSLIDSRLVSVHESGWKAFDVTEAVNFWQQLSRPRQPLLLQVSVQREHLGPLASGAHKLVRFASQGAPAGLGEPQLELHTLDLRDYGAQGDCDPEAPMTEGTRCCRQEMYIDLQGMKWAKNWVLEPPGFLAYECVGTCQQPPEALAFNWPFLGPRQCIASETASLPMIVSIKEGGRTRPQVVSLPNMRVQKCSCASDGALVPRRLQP
Chain of Torsin-1A-interacting protein 1 (Homo sapiens) (Q5JTV8 whole entry, looked up): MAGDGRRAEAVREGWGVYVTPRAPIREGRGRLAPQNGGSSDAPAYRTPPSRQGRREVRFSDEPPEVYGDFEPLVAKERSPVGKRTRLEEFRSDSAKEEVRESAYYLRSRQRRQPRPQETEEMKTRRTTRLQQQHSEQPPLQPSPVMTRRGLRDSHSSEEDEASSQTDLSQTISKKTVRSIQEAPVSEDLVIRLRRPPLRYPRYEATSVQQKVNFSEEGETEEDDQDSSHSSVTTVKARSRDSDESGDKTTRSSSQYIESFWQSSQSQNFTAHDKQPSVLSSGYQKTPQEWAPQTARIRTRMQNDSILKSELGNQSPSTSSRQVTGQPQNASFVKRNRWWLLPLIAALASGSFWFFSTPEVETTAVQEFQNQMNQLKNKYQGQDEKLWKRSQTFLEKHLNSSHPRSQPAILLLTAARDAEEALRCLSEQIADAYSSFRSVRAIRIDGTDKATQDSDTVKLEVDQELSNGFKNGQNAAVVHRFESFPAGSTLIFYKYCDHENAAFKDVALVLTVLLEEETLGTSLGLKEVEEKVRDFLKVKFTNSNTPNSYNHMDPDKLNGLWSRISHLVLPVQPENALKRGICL

Row | Compound | composite z-score [1] | z-score [2] | composite z-score [3] | composite z-score [4] | composite z-score [5] | composite z-score [6] | composite z-score [7] | composite z-score [8] | composite z-score [9] | composite z-score [10] | composite z-score (Albumin (Bos taurus)) | composite Z-score [11] | composite z-score [12] | composite z-score [13] | composite z-score [14] | composite z-score [15] | composite z-score [16] | composite z-score (Sam68 (KHDRBS1)) | composite z-score [17] | composite z-score [18]
1 | COC(=O)[C@@]1(Cc2ccc(OC)cc2)[C@@H]2[C@@H](CC(=O)[C@H]2CC(=O)C(=O)N(C)C)CN1C(=O)c1ccccc1 | 1.42 | -2.35 | 0.243 | 2.66 | 1.51 | 0.346 | 2.46 | 0.899 | 1.51 | 1.67 | 0.964 | 0.289 (inactive) | 1.52 | 0.732 | 0.617 | 3.17 | 0.505 | 1.32 | -0.875 | 1.13
2 | O=C1NC(=O)C2C1C=CC(C(O)C1CCCCC1)N2Nc1ccccn1 (stereo not given) | 0.657 | -0.442 | 0.372 | 0.5 | 0.469 | -0.0478 | 0.321 | 0.69 | -0.26 | 0.353 | 0.516 | 0.468 (inactive) | 0.0351 | -0.0422 | 0.827 | 1.36 | -0.636 | 0.233 | 0.342 | 0.898
3 | Cc1ccc(S[C@]2(C(=O)NCc3ccccc3)CC(=O)N(Cc3ccccc3C(F)(F)F)[C@@H]2c2ccc(CO)cc2I)cc1 | -0.565 | -1.64 | -0.916 | -0.348 | 0.549 | -0.124 | -0.334 | 0.389 | 0.662 | -0.593 | 0.269 | -0.915 (inactive) | -0.242 | -0.0417 | 0.815 | 1.2 | 1.04 | -0.0245 | -0.175 | -0.546
4 | COc1ccc(CCNC(=O)[C@@]2(c3ccc([N+](=O)[O-])cc3)CC(=O)N(C3CCCCC3)[C@@H]2c2ccc(CO)cc2I)cc1 | 0.535 | -2.57 | 0.497 | 0.529 | 0.113 | -0.0643 | 0.108 | 0.639 | 0.733 | 0.201 | -0.127 | 0.931 (inactive) | 0.0293 | 0.0254 | 0.364 | 1.52 | 0.89 | 0.962 | 0.252 | 0.754
5 | CCOC(=O)C1=CCC(c2cccn2C(=O)OC(C)(C)C)N(S(=O)(=O)c2ccc(C)cc2)C1 (stereo not given) | 0.18 | -3.94 | 0.379 | 0.864 | 0.439 | -0.104 | 0.428 | 1.21 | 1.52 | 2.21 | 0.871 | 0.76 (inactive) | 0.17 | 0.0351 | 0.523 | 2.82 | 0.421 | 0.948 | 0.551 | 0.722

From PubChem BioAssay
